Here are results for 20 compounds from PubChem BioAssay (EPA / NIEHS).

In test [1] the target is Estrogen receptor (Homo sapiens) (UniProt P03372). Nature of the test: OT_ERa_GFPERaERE_0480: Odyssey Thera (OT) 8-hour HeLa Transcription Induction Assay for Estrogen Receptor (AID 2283381; active = hit-call score of the fitted dose curve at least 0.9, where 1 is the maximum; inactive = score below 0.9). In outline: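 HeLa cells dosed with compound and imaged by fluorescence microscopy at 8 h; GFP induction from an ERE reporter quantified by high-content image analysis and fitted as gain of signal against DMSO baseline.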
Chain of Estrogen receptor (Homo sapiens) (P03372 whole entry, looked up): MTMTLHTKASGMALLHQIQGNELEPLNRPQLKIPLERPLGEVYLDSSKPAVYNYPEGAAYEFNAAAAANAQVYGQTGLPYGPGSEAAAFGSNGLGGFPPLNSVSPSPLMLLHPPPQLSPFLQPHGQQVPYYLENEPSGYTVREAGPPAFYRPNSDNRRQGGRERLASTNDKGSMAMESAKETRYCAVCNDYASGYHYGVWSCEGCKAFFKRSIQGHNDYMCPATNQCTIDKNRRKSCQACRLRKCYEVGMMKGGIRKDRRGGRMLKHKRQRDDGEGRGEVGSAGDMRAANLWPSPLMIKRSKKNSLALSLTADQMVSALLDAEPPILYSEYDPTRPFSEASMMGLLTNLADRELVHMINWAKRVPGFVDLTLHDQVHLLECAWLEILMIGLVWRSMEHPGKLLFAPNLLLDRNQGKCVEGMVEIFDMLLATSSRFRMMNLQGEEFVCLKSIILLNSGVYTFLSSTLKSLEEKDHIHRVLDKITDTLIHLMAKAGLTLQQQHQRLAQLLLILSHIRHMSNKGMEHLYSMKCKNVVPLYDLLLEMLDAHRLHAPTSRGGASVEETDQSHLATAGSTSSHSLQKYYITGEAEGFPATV

The target is the same in test [2]. The test is described as follows: OT_ERa_GFPERaERE_0120: Odyssey Thera (OT) 2-hour HeLa Transcription Induction Assay for Estrogen Receptor (AID 2283382). The method in brief:
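HeLa cells were dosed with test chemical and read 2 hours later for GFP-ERα/ERE-linked fluorescent protein induction by fluorescence microscopy. Gain-of-signal was fitted relative to DMSO baseline, quantified by high content image analysis.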

The target of test [3] is Bile acid receptor (Homo sapiens) (UniProt Q96RI1). The test is described as follows: OT_FXR_FXRSRC1_0480: Odyssey Thera (OT) 8-hour HEK293T Protein-Complementation Assay for Farnesoid X receptor/SRC-1 Co-activator (AID 2283383). In outline: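 HEK293T cells expressing FXR and SRC-1 fused to reporter fragments were dosed with compound for 8 h; fluorescence from the reconstituted reporter marked co-activator recruitment. Gain of signal was fitted against the DMSO baseline.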
Chain of Bile acid receptor (Homo sapiens) (Q96RI1 whole entry, looked up, the tested form may be a part): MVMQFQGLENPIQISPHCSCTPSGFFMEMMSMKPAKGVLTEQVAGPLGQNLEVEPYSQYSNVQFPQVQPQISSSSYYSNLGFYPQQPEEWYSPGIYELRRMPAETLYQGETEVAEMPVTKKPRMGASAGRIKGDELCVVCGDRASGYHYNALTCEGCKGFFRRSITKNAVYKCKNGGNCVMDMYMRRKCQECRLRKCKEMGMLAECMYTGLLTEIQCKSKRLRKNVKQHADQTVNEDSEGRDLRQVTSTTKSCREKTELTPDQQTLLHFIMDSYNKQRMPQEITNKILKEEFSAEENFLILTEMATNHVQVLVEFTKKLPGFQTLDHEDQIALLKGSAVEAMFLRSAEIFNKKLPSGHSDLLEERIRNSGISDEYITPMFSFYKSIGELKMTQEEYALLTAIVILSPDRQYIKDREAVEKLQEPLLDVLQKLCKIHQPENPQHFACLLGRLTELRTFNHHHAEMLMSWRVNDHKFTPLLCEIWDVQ

For test [4], the target named is Retinoic acid receptor RXR-alpha (Homo sapiens) (UniProt P19793). The test is described as follows: OT_NURR1_NURR1RXRa_0480: Odyssey Thera (OT) 8-hour HEK293T Protein Complementation Assay for Nurr1/retinoid X receptor (RXR) (AID 2283385). The method in brief:
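HEK293T cells expressing Nurr1 and RXRα fused to reporter fragments were dosed with compound for 8 hours. Complex formation was read as fluorescence intensity and analysed as gain of signal against DMSO as baseline.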

The target of test [5] is Peroxisome proliferator-activated receptor gamma (Homo sapiens) (UniProt P37231). Nature of the test: OT_PPARg_PPARgSRC1_0480: Odyssey Thera (OT) 8-hour Protein-Complementation Assay for Peroxisome Proliferator-activated Receptor Gamma / SRC-1 Co-activator (AID 2283387).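 Note: nuclear to cytoplasmic split Venus YFP fluorescence ratio reporting PPARg SRC-1 interaction.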 In outline: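 Split-YFP (IFP1/IFP2) PPARg/SRC-1 reporter, HEK293T, 37 °C, 5% CO2; 8 h compound; formaldehyde fix + Draq5; high-content imaging, N/C ratio, ≥350 cells/image, positive direction vs DMSO.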
Chain of Peroxisome proliferator-activated receptor gamma (Homo sapiens) (P37231 whole entry, looked up): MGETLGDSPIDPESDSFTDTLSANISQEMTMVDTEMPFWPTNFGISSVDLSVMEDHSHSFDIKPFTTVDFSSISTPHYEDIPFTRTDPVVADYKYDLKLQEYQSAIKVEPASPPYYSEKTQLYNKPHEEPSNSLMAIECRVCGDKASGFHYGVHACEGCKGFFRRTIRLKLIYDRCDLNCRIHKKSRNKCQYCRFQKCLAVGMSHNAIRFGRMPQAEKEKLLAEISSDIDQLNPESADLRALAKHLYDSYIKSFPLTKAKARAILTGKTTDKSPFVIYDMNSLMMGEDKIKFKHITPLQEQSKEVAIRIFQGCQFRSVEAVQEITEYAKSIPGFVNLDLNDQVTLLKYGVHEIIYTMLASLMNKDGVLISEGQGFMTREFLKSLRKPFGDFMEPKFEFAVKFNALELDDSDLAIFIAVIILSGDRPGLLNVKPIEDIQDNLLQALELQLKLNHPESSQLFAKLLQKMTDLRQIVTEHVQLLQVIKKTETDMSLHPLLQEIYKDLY

Test [6] has the same target. The test is described as follows: OT_PPARg_PPARgSRC1_1440: Odyssey Thera (OT) 24-hour Protein-Complementation Assay for Peroxisome Proliferator-activated Receptor Gamma/ SRC-1 Co-activator (AID 2283388).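 Note: nuclear to cytoplasmic ratio of reconstituted Venus YFP fluorescence in fixed imaged cells.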 The method in brief:
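Readout: nuclear-to-cytoplasmic 488 nm fluorescence ratio, ≥350 cells per image, 8 images per well, after 24 h compound exposure of HEK293T expressing PPARg/SRC-1 split-YFP fusions. Activity fitted in positive direction against DMSO.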

Test [7] deals with Estrogen receptor beta (Homo sapiens) (UniProt Q92731). The test is described as follows: OT_ER_ERbERb_1440: Odyssey Thera (OT) 24-hour HEK293T Protein-Complementation Assay for Estrogen Receptor-beta/-beta Homodimer (AID 2283380).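 Note: fluorescence gain from ER beta LBD homodimer complementation read by laser scanning cytometry; scored as signal increase over DMSO baseline for both agonists and antagonists.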 In outline:
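Fluorescence increase, nuclear for agonists or whole-cell for antagonists, relative to DMSO vehicle, quantified by laser scanning cytometer after fixation and Draq5 staining. Readout from 24 h treatment of HEK293T cells carrying complementation-paired ER beta LBD (aa 310-547).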

In test [8] the target is Retinoic acid receptor RXR-alpha (Homo sapiens) (UniProt P19793). The test is described as follows: OT_NURR1_NURR1RXRa_1440: Odyssey Thera (OT) 24-hour HEK293T Protein Complementation Assay for Nurr1/retinoid X receptor (RXR) (AID 2283386). In outline: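 HEK293T cells were dosed with compound and read 24 h later by fluorescence intensity in a protein-fragment complementation format, where Nurr1–RXRα interaction reconstitutes a split reporter. Activity was fitted as gain of signal relative to DMSO baseline.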
Chain of Retinoic acid receptor RXR-alpha (Homo sapiens) (P19793 whole entry, looked up, the tested form may be a part): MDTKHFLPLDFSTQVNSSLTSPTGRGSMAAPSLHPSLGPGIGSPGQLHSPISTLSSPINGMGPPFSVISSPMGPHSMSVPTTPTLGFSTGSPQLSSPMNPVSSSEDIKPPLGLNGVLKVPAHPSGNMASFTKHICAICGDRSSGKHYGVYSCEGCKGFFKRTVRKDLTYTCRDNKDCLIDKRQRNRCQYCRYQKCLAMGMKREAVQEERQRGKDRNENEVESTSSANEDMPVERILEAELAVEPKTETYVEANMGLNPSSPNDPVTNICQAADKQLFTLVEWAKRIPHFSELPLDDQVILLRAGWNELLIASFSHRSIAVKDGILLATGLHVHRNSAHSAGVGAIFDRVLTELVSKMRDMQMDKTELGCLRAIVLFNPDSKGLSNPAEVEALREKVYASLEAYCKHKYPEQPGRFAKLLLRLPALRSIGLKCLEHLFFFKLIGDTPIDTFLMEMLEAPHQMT

Test [9] has as its target Agonist Androgen Response Element (ARE), AR (gene 367) (UniProt P10275). The test is described as follows: OT_AR_ARELUC_AG_1440: Odyssey Thera (OT) 24-hour CHO-K1 Luciferase Assay for Agonist Androgen Response Element (ARE) (AID 2283379). The method in brief: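 Agonist mode, 24 h exposure in CHO-K1 ARE-luciferase cells; values reflect luminescence induction over vehicle.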

Test [10] is described as follows: CEETOX_H295R_ANDR: CeeTox H295R High-throughput Steroidogenesis Assay for Androstenedione (ANDR) (AID 2283436; active = hit-call score of the fitted dose curve at least 0.9, where 1 is the maximum; inactive = score below 0.9;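 note: human H295R adrenal cells exposed for 48 h with androstenedione measured in medium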). To be noted: actives raise or lower the signal. In outline:
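Read-out is androstenedione secreted into medium, measured by tandem mass spectrometry after liquid-liquid extraction. Cells were H295R, dosed for 48 h per modified OECD 456; activity fitted in both directions relative to DMSO.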

Records with an inconclusive call do not appear. Activity calls are given as the source filed them. Rule for the calls, unless noted: active = hit-call score of the fitted dose curve at least 0.9, where 1 is the maximum; inconclusive = response in the unintended direction; inactive = score below 0.9. Peptide text beside a SMILES is read from it.

Chain of Agonist Androgen Response Element (ARE), AR (gene 367) (P10275 whole entry, looked up): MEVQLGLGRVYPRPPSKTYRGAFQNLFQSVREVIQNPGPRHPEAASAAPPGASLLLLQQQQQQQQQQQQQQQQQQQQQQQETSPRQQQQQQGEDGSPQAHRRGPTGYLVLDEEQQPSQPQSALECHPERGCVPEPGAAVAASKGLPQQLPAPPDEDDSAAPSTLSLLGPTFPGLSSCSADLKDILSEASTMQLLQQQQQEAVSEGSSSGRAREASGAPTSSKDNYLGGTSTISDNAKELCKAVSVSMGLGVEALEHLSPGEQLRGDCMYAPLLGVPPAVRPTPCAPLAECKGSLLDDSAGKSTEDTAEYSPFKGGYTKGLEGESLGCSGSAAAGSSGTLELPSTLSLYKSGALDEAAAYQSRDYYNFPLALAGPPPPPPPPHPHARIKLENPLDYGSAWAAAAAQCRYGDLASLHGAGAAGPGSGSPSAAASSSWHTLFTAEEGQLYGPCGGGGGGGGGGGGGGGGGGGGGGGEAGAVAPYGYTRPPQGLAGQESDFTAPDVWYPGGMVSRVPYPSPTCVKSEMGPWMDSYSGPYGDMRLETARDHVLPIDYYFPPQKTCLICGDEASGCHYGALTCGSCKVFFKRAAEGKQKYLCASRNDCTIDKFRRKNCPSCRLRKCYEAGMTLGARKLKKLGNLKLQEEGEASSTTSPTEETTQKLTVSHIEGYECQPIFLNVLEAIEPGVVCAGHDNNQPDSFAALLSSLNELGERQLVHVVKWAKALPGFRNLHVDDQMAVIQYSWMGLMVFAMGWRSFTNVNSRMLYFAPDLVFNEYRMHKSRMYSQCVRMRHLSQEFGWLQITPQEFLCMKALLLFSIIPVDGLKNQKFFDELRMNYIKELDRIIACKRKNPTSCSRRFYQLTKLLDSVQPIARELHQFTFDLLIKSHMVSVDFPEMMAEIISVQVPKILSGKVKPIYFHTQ
Chain of Estrogen receptor beta (Homo sapiens) (Q92731 whole entry, looked up, the tested form may be a part): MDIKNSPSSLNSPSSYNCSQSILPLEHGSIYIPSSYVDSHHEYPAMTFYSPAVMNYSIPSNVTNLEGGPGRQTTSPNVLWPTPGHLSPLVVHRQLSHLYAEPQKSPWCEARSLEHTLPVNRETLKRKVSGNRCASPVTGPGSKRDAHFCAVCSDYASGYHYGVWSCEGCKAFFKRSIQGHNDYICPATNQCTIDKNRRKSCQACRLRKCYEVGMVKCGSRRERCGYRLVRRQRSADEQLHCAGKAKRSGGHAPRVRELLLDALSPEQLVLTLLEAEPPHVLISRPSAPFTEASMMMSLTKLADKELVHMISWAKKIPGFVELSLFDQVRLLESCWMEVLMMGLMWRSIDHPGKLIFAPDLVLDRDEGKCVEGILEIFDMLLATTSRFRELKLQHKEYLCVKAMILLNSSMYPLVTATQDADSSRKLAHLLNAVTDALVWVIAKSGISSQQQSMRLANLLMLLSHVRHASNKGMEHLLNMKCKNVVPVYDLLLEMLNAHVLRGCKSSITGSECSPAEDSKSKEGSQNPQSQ

In the case of `COC(=O)[C@H](Cc1ccccc1)NC(=O)[C@@H](N)CC(=O)O` (H-Asp-Phe-OMe), the outcome in test [1], in test [2], in test [3], in test [4], in test [5] and in test [6] was inactive.
For `CCCCOCCOC(=O)COc1ccc(Cl)cc1Cl`, the compound was classed as inactive in test [7], in test [1], in test [2], in test [5] and in test [6].
As to `CC(=O)OC(C)c1ccccc1` (configuration not stated), the outcome in test [7], in test [1], in [2], in test [8], in test [5] and in test [6] was inactive.
`O=C(O)C1CCC(C(=O)O)CC1` (configuration not stated): the call in test [1], in [2], in test [3], in test [8] and in [5] was inactive.
Take `CCOC(=O)C1=NOC(c2ccccc2)(c2ccccc2)C1`: the compound was classed as inactive in test [1], in test [2], in test [3], in test [4], in [8] and in [5]. Also, the compound was called inactive in test [6].
Take `CCCCCCCCCC(C)=O`: the result in test [9], in test [1], in [2] and in test [5] was inactive.
Turning to `CCCCC(C=O)CC` (configuration not stated), the call in test [1], in [2], in test [3], in test [8] and in test [5] was inactive.
On to `C=CCOC(=O)c1ccc(C(=O)OCC=C)c(C(=O)OCC=C)c1`, for which the compound was called inactive in test [7], in test [1], in test [2], in test [4] and in test [5].
As for `CCc1cccc(C)c1N`, the compound was called inactive in test [9], in test [1], in [2], in [8], in [5] and in [6].
Consider `NC(=O)Nc1ccccc1`, for which the compound was classed as inactive in [7], in test [1], in test [2], in [4] and in [8].
As to `CC(C)c1ccc(O)c(C(C)C)c1`, the call in test [7], in test [1], in [2], in test [5] and in test [6] was inactive.
On to `CCCCCCOC(=O)CCCCC(=O)OCCCCCC`, for which the call in [7], in test [1], in test [2], in test [3], in test [8] and in test [5] was inactive.
As for `CCOC(=O)c1ccccc1C`, in test [7], the concentration at half-maximal activity (AC50) is 29.4 µM (active). Besides, the compound was called inactive in test [1], in test [2], in [3], in test [4], in test [8] and in test [5].
Turning to `CCCCCCCCC(CO)CCCCCC` (configuration not stated), the compound was called inactive in [1], in [3], in test [8] and in [5]. The half-maximal activity concentration (AC50) in [2] was 17.7 µM (active).
As for `CCCC(CC)c1ccccc1` (configuration not stated), the outcome in test [7], in test [1], in [2], in test [8], in test [5] and in test [6] was inactive.
`CN(C)Cc1cc(CN(C)C)c(O)c(CN(C)C)c1`: the outcome in test [9], in [1], in test [2], in test [8], in test [5] and in test [6] was inactive.
On to `CC(C)(C)C1CCC(=O)CC1`, for which the call in test [1], in test [2], in [3], in test [8] and in test [5] was inactive.
Turning to `C/C=C/C=C/CCCCCCCO`, the compound was classed as inactive in test [1], in [2], in test [3], in [4] and in test [5]. Moreover, the AC50 in test [8] is 5.06 µM (active).
For the compound `CCOC(=O)C1=NN(c2ccc(Cl)cc2Cl)C(C)(C(=O)OCC)C1` (configuration not stated), in test [10], the call was inactive.
Same read-out and setting: next, `C=CC(=O)OCCCCCCOC(=O)C=C`: “inactive”.

Usually AC50 stands for the midpoint of the concentration-response curve, whichever way the signal moves.
